Screening data deposited in PubChem BioAssay by National Center for Advancing Translational Sciences (NCATS).
Pf growth 48h = Primary qHTS for delayed death inhibitors of the malarial parasite plastid, 48 hour incubation; AID 504832, 2011; Potency, µM (highest dose often 28.7 µM), most hits filed as inhibitors; P. falciparum luciferase growth in erythrocytes, 48 h; 5.9% of 310,000 active
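Luciferase-expressing parasites in RBCs, 2% Hct / 0.1% parasitemia final; RPMI 1640 + 0.5% Albumax; 37 C, 5% CO2, one generation; luminescence read-out, lower signal = inhibition.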
HCV inh = qHTS Assay for Inhibitors of Hepatitis C Virus (HCV); Potency, µM (series often up to 41.8 µM), most hits filed as inhibitors; 3.4% of 340,000 active; AID 651820, 2012; Huh7.5.1 HCVcc-Cre infection, luciferase reporter, 44 h
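After 44 h co-culture of compound, cells and HCVcc-Cre (~0.5 moi), substrate is added for 15 min at room temperature and luciferase measured over 15 sec. Cells were seeded at 1,000/well and pre-cultured 4 h.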
Pf growth 96h = Primary qHTS for delayed death inhibitors of the malarial parasite plastid, 96 hour incubation. P. falciparum luciferase reporter growth, 96 h. Potency, µM (doses to about 28.7 µM), hits mostly inhibitors. 6.9% of 320,000 active
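Infected RBCs, 2% Hct / 0.05% parasitemia final; luciferase-reporter P. falciparum; cpd 96 h, 37 C, 5% CO2; luciferase detection reagent; luminescence.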
SARS PLP yeast = qHTS of Yeast-based Assay for SARS-CoV PLP | 0.19% of 330,000 active | S. cerevisiae expressing SARS-CoV PLpro, growth rescue | Potency, µM (titrated, usually from 32.9 µM), most hits filed as activators | AID 485353, 2010; calls by dose curve; note: nearly all actives have a fitted effect of over 55% in size
NS1 inh = qHTS Assay for Inhibitors of Influenza NS1 Protein Function; 0.4% of 270,000 active; Potency, µM (top dose mostly 46.1 µM); AID 2326, 2010; calls by dose curve; note: actives are rising curves; nearly all actives have a fitted effect of over 50% in size
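S. cerevisiae expressing influenza A NS1, grown in glucose, washed, then diluted 1:100 into pH 6.0 -URA galactose medium with 23 nl compound. Growth recovery read as OD600; NS1-free strain serves as control.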
AMA1 RON2 block = qHTS for Inhibitors of AMA1-RON; Towards Development of Antimalarial Drug Lead: Primary Screen | Plasmodium falciparum AMA1 (3D7) - RON2 peptide interaction | AlphaScreen AMA1-biotinylated RON2 peptide binding | Potency, µM (top dose mostly 58.2 µM), most hits filed as inhibitors | 0.2% of 360,000 active; note: nearly all actives have a fitted effect of over 45% in size
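AMA1 (3D7) with his tag at 25 nM final met compounds first, then biotinylated RON2 peptide at 25 nM; detection used donor plus acceptor beads, 10 µg/mL apiece, read by AlphaScreen after 30 min at room temperature.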
Numbers stand for hits; 0 = inactive; ? = inconclusive; - = not tested or not shown. The list is not random: actives were taken first. Their share in the collection is about 12%. Unless noted, calls come from the whole dose curve; as a rule, active = well fitted curve in the direction sought with a large enough effect; inconclusive = small, poorly fitted or top-dose-only effect, or another doubt; inactive = no such curve, though single readings can be large; an effect the other way counts as inactive or inconclusive.

SMILES	Pf growth 48h	HCV inh	Pf growth 96h	SARS PLP yeast	NS1 inh	AMA1 RON2 block
Cc1cnc(C(=O)OCC(=O)c2ccc[nH]2)cn1	?	0	0	0	-	0
CCCc1ccc(NC(C)C(=O)Nc2ccc(S(=O)(=O)N3CCOCC3)cc2)cc1 (stereo not drawn)	?	?	5.22µM	0	-	0
CCc1nc2ccccc2c(C(=O)OCC(=O)Nc2cccc(S(=O)(=O)NC3=NCCCCC3)c2)c1C	?	8.91µM	0	0	0	0
CCCCn1c(N)c(N(CCOC)C(=O)C2CCN(S(=O)(=O)c3ccc(C)cc3C)CC2)c(=O)[nH]c1=O	13µM	0	?	0	-	0
O=C(Nc1ccccc1N1CCOCC1)C1Cc2ccccc2CN1C(=O)c1ccco1 (stereo not drawn)	10µM	0	-	0	0	0
COc1cccc(-c2nn(C)c3sc(C(=O)N4CCOCC4)cc23)c1	-	0	2.33µM	0	0	0
O=C(Cn1nc(C(=O)O)c2ccccc2c1=O)Nc1ccc2c(c1)C(=O)c1ccccc1C2=O	0	-	0	0	0	-
CCN1CCN(C(=O)c2cc(COc3c(C)cccc3C)on2)CC1	0	0	?	0	0	0
Cc1cnc(C(=O)Nc2cccc(-c3nnc4n3CCCCC4)c2)cn1	0	0	?	0	0	0
CC(OC(=O)CNC(=O)c1ccc2ccccc2c1)C(=O)N(C)C1CCCCC1 (stereo not drawn)	0	0	0	0	-	0
O=S(=O)(NCc1ccccc1)c1ccc(Cl)cc1	-	0	?	0	0	0
Cc1cc(=O)oc2c(C)c(OCC(=O)NCC3CCC(C(=O)O)CC3)ccc12 (stereo not drawn)	0	0	0	0	0	0
CC(=O)c1ccc(NC(=O)c2ccccc2-c2ccccc2C(=O)O)cc1	0	0	4.65µM	0	0	0
Cc1cc2c(cc1C)-c1nnnn1C(C)(C)C2	0	?	0	0	0	0
O=C(NCc1ccco1)c1cc(-c2ccncc2)nc2ccccc12	2.1µM	0	?	0	?	0
Cc1ccc(NC(=O)COc2cccc3ccccc23)c(O)c1	5.2µM	?	4.7µM	0	-	0
Cc1cccc(NC(=O)c2ccc3c(=O)n4c(nc3c2)CCCCC4)n1	0	14µM	0	0	-	0
NS(=O)(=O)c1cccc(NC(=O)c2cncc(Br)c2)c1	0	0	0	0	0	0
O=C(Cc1cccc(NC(=O)C2CCCN(C(=O)C3CCCCC3)C2)c1)Nc1cccc(C(=O)N2CCCC2)c1 (stereo not drawn)	4.15µM	0	?	0	-	0
O=c1[nH]c(/C=C\c2ccccc2F)nc(O)c1[N+](=O)[O-]	0	0	13µM	0	0	0
CCN(C(=O)c1ccc2c(=O)n3c(nc2c1)CCCCC3)c1ccc(F)cc1	0	0	?	0	0	0
N#Cc1cc([N+](=O)[O-])c(-n2nnc3ccccc32)c([N+](=O)[O-])c1	0	0	0	0	0	0
CC(=O)C1C(=O)c2c(cccc2[N+](=O)[O-])C1=Nc1ccccc1C (stereo not drawn)	-	-	0.0037µM	0	0	-
Cc1ccccc1C(=O)Nc1ccc(Br)cn1	0	?	0	0	0	0
C#CCOCCOCCOCCNc1nc(N2CCN(C(=O)[C@H](Cc3cc4ccccc4[nH]3)n3cc(C(N)CC(C)C)nn3)CC2)nc(N2CCN(C(=O)[C@H](CCC(=O)O)n3cc(C(N)[C@H](C)CC)nn3)CC2)n1 (stereo partly drawn)	0	?	0	0	0	0
SMILES	Pf growth 48h	HCV inh	Pf growth 96h	SARS PLP yeast	NS1 inh	AMA1 RON2 block
COc1ccc(-c2nsc3c(N4CCN(S(=O)(=O)c5ccccc5F)CC4)ncnc23)cc1	0	0	0	0	0	0
Cc1ccc(C(=O)C[n+]2cc(Br)cc(Br)c2)cc1	0	0	?	0	0	0
Cc1ccc(C(=O)CCC(=O)Nc2ccc(Cl)c(S(=O)(=O)Nc3cccc(Cl)c3)c2)cc1	0	0	0	0	0	0
OC[C@H](CCc1c[nH]c2ccccc12)c1c[nH]c2ccccc12	-	-	-	-	0	-
COc1ccc(-c2cc(C(=O)Nc3cccc(S(=O)(=O)NCc4ccco4)c3)c3ccccc3n2)cc1OC	2.1µM	?	?	0	0	0
Cc1c(Cl)ccc2c(C(=O)NCCCn3nccc3C)cc(-c3ccccn3)nc12	?	0	0	0	0	0
